Assay results as given in PubChem BioAssay (EPA / NIEHS).
“And” between values parts separate entries of the source, which are not always exact repeats. Equal values may be shown once. Some structures have more than one record in an assay (separate samples or runs), and their calls can disagree. The source made the active and inactive calls. Rule for the calls: active = hit-call score of the fitted dose curve at least 0.9, where 1 is the maximum; inactive = score below 0.9.

Tests used:
[1] = BSK_3C_TissueFactor: BioMAP Diversity Plus: 3C Assay for Tissue Factor Biomarker Activity (AID 2282997); conditions: BioMAP 3C HUVEC, tissue factor biomarker readout; actives raise or lower the signal
How it was run: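 Dosing of human umbilical vein endothelial cells preceded a 24 h incubation. Tissue Factor was then read by ELISA, with increases and decreases both scored relative to DMSO controls.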

[2] = BSK_3C_VCAM1: BioMAP Diversity Plus: 3C Assay for Vascular cell adhesion molecule 1 (VCAM1) Biomarker Activity (AID 2282999); conditions: BioMAP 3C HUVEC, VCAM1 ELISA, cytokine-stimulated; actives raise or lower the signal
How it was run: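 Human umbilical vein endothelial cells were dosed with compound for 24 h, after which cell-surface VCAM-1 was quantified by ELISA. Bidirectional curve fitting used DMSO as negative control and activity baseline.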

[3] = read-out: Monokine induced gamma interferon (MIG), CXCL9 (gene 4283); assay: BSK_3C_MIG: BioMAP Diversity Plus: 3C Assay for Monokine induced gamma interferon (MIG) Biomarker Activity (AID 2283021); conditions: primary human endothelial cells (HUVEC); actives raise or lower the signal;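 for AC50: MIG protein level measured by immunoassay in the treated endothelial cultures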
How it was run: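 Primary human umbilical vein endothelial cells in the 3C system were exposed to chemical for 24 h, after which MIG was quantified by ELISA. Activity was fitted bidirectionally against DMSO as negative control and baseline.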

[4] = read-out: Monokine induced gamma interferon (MIG), CXCL9 (gene 4283); assay: BSK_BE3C_MIG: BioMAP Diversity Plus: BE3C Assay for Monokine induced gamma interferon (MIG) Biomarker Activity (AID 2283035); conditions: primary human bronchial epithelial cells; actives raise or lower the signal;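 for outcome: MIG protein measured by ELISA in BE3C cultures after 24 h of dosing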
How it was run: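 ELISA read-out of MIG in human lung bronchial epithelial primary cultures, 24 h post-dosing. Bidirectional curve fit vs DMSO baseline.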

[5] = read-out: Transforming growth factor beta 1 (TGFb1), TGFB1 (gene 7040); assay: BSK_BE3C_TGFb1: BioMAP Diversity Plus: BE3C Assay for Transforming growth factor beta 1 (TGFb1) Biomarker Activity (AID 2283036); conditions: primary human bronchial epithelial cells; actives raise or lower the signal
How it was run: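 Human primary bronchial epithelial cells (BE3C system) were dosed with chemical and TGF-b1 levels measured by ELISA at 24 h. Activity was fitted bidirectionally relative to DMSO negative control as baseline.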

[6] = read-out: Plasminogen activator inhibitor-1 (PAI1), SERPINE1 (gene 5054); assay: BSK_BE3C_PAI1: BioMAP Diversity Plus: BE3C Assay for Plasminogen activator inhibitor-1 (PAI1) Biomarker Activity (AID 2283037); conditions: primary human bronchial epithelial cells; actives raise or lower the signal
How it was run: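 Human primary bronchial epithelial cells were exposed to chemical for 24 h, then PAI-1 was quantified by ELISA. Activity was fitted bidirectionally relative to the DMSO negative control baseline.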

[7] = read-out: urokinase plasminogen activator (uPA), PLAU (gene 5328); assay: BSK_BE3C_uPA: BioMAP Diversity Plus: BE3C Assay for urokinase plasminogen activator (uPA) Biomarker Activity (AID 2283038); conditions: primary human bronchial epithelial cells; actives raise or lower the signal;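 for outcome: uPA protein level quantified by ELISA in cell cultures; uPA read one day after compound addition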
How it was run: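 ELISA for uPA on human primary bronchial epithelial cultures 24 h post-treatment, gain or loss against DMSO. Parallel SRB staining (0.1% after 10% TCA fixation, 560 nm) assessed overt cytotoxicity.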

[8] = read-out: Tissue plasminogen activator (tPA), PLAT (gene 5327); assay: BSK_BE3C_tPA: BioMAP Diversity Plus: BE3C Assay for Tissue plasminogen activator (tPA) Biomarker Activity (AID 2283041); conditions: primary human bronchial epithelial cells; actives raise or lower the signal;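 for outcome: tPA level quantified by ELISA one day after compound addition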
How it was run: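 Human primary bronchial epithelial cells were dosed with chemical and tPA biomarker levels measured by ELISA 24 hours later. Activity was fitted bidirectionally against DMSO as negative control and baseline.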

[9] = read-out: serum amyloid A (SAA), SAA1 (gene 6288); assay: BSK_CASM3C_SAA: BioMAP Diversity Plus: CASM3C Assay for serum amyloid A (SAA) Biomarker Activity (AID 2283049); conditions: primary human coronary artery smooth muscle cells; actives raise or lower the signal;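 note: SAA protein level quantified by ELISA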
[10] = read-out: Vascular cell adhesion molecule 1 (VCAM1), VCAM1 (gene 7412); assay: BSK_CASM3C_VCAM1: BioMAP Diversity Plus: CASM3C Assay for Vascular cell adhesion molecule 1 (VCAM1) Biomarker Activity (AID 2283055); conditions: primary human coronary artery smooth muscle cells; actives raise or lower the signal;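 note: VCAM-1 protein level quantified by ELISA on the cells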
[11] = read-out: Collagen III, COL3A1 (gene 1281); assay: BSK_hDFCGF_CollagenIII: BioMAP Diversity Plus: hDFCGF Assay for Collagen III Biomarker Activity (AID 2283056); conditions: primary human foreskin fibroblasts; actives raise or lower the signal
How it was run: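 ELISA readout of Collagen III in human dermal (foreskin) fibroblasts, taken 24 h post-treatment. Gain or loss relative to DMSO vehicle fitted in both directions.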

[12] = read-out: Macrophage colony-stimulating factor (MCSF), CSF1 (gene 1435); assay: BSK_hDFCGF_MCSF: BioMAP Diversity Plus: hDFCGF Assay for Macrophage colony-stimulating factor (MCSF) Biomarker Activity (AID 2283060); conditions: primary human foreskin fibroblasts; actives raise or lower the signal
How it was run: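 M-CSF levels read by ELISA at 24 h post-dosing in human skin fibroblasts. Parallel cultures stained with SRB assessed cytotoxicity at the same time point; response fitted in both directions against the DMSO baseline.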

[13] = read-out: Interleukin-1 alpha (IL1a), IL1A (gene 3552); assay: BSK_KF3CT_IL1a: BioMAP Diversity Plus: KF3CT Assay for Interleukin-1 alpha (IL1a) Biomarker Activity (AID 2283070); conditions: primary human keratinocytes with fibroblasts; actives raise or lower the signal
How it was run: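 Human keratinocyte plus foreskin fibroblast primary co-culture, sampled 24 h after chemical dosing. IL-1a measured by ELISA; responses fitted bidirectionally against DMSO baseline (negative control), so gain or loss of signal both count.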

[14] = read-out: TIMP metallopeptidase inhibitor 2 (TIMP2), TIMP2 (gene 7077); assay: BSK_KF3CT_TIMP2: BioMAP Diversity Plus: KF3CT Assay for TIMP metallopeptidase inhibitor 2 (TIMP2) Biomarker Activity (AID 2283071); conditions: primary human keratinocytes with fibroblasts; actives raise or lower the signal
How it was run: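 Human primary keratinocyte/foreskin fibroblast co-culture dosed with chemical and sampled at 24 h. TIMP-2 levels quantified by ELISA; bidirectional fitting against DMSO negative control as baseline.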

[15] = read-out: Matrix Metallopeptidase 9 (MMP9), MMP9 (gene 4318); assay: BSK_KF3CT_MMP9: BioMAP Diversity Plus: KF3CT Assay for Matrix Metallopeptidase 9 (MMP9) Biomarker Activity (AID 2283074); conditions: primary human keratinocytes with fibroblasts; actives raise or lower the signal;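 for AC50: MMP9 protein level quantified by ELISA in the co-culture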
How it was run: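 Keratinocyte plus foreskin fibroblast human primary skin co-culture was dosed with chemical and MMP-9 was quantified by ELISA 24 h later. Bidirectional curve fitting used DMSO as negative control and activity baseline.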

[16] = read-out: Tumor necrosis factor (Homo sapiens) (UniProt P01375); assay: BSK_LPS_TNFa: BioMAP Diversity Plus: LPS Assay for Tumour Necrosis Factor alpha (TNFa) Biomarker Activity (AID 2283085); conditions: primary human HUVEC with PBMC; actives raise or lower the signal;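 for AC50: TNFa protein level quantified by ELISA in the co-culture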
How it was run: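 Human umbilical vein endothelial cells co-cultured with PBMC were exposed to test chemical and TNFa measured by ELISA 24 h after dosing. Bidirectional curve fitting was done relative to DMSO as negative control and baseline.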

[17] = read-out: CD38, CD38 (gene 952); assay: BSK_SAg_CD38: BioMAP Diversity Plus: SAg Assay for CD38 Biomarker Activity (AID 2283087); conditions: primary human HUVEC with PBMC; actives raise or lower the signal
How it was run: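 Fluorescence ELISA of cell-surface CD38 served as the read-out, with either increase or decrease fitted against DMSO controls. Cells were a human umbilical vein endothelium plus PBMC co-culture under SEB/TSST-1 stimulation, measured 24 h after dosing.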

[18] = read-out: CD69, CD69 (gene 969); assay: BSK_SAg_CD69: BioMAP Diversity Plus: SAg Assay for CD69 Biomarker Activity (AID 2283089); conditions: primary human HUVEC with PBMC; actives raise or lower the signal;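 note: cell surface CD69 protein quantified by ELISA with fluorescence detection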
How it was run: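 Values derive from bidirectional fitting relative to DMSO vehicle. Cells: umbilical vein endothelium plus peripheral blood mononuclear cells, treated 24 h before fluorescent ELISA for CD69.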

[19] = read-out: E-selectin (Homo sapiens) (UniProt P16581); assay: BSK_SAg_Eselectin: BioMAP Diversity Plus: SAg Assay for Eselectin Biomarker Activity (AID 2283091); conditions: primary human HUVEC with PBMC; actives raise or lower the signal
How it was run: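 Cell-surface E-selectin is read by ELISA at 24 h in the SAg co-culture of HUVEC and PBMC. Curves are fitted in both directions relative to DMSO. Parallel SRB total-protein staining tracks overt toxicity.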

[20] = BSK_SAg_PBMCCytotoxicity: PBMC Cytotoxicity Assessment in the BioMAP Diversity Plus: SAg Assay (AID 2283093); conditions: primary human HUVEC with PBMC;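 note: PBMC viability measured as Alamar Blue reduction fluorescence at 546/580 nm; fitted both ways against DMSO so a hit may be loss or gain of signal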;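 for AC50: PBMC superantigen activated with SEB plus TSST-1 one hour after compound addition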
How it was run: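 Human umbilical vein endothelial cells co-cultured with PBMC; PBMC (75,000/well) pre-treated with compound 1 h, then activated with SEB and TSST-1 (20 ng/mL final each) for 90 h. Alamar Blue added 6 h, fluorescence 546/580 nm; bidirectional fit versus DMSO.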

Sequence of Tumor necrosis factor (Homo sapiens) (P01375 whole entry, looked up): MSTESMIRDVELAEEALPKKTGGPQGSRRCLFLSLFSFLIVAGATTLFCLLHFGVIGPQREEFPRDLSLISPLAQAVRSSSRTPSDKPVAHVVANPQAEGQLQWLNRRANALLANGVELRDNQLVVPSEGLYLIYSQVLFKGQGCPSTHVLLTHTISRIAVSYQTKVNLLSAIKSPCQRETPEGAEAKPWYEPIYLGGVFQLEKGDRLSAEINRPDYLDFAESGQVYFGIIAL
Sequence of E-selectin (Homo sapiens) (P16581 whole entry, looked up): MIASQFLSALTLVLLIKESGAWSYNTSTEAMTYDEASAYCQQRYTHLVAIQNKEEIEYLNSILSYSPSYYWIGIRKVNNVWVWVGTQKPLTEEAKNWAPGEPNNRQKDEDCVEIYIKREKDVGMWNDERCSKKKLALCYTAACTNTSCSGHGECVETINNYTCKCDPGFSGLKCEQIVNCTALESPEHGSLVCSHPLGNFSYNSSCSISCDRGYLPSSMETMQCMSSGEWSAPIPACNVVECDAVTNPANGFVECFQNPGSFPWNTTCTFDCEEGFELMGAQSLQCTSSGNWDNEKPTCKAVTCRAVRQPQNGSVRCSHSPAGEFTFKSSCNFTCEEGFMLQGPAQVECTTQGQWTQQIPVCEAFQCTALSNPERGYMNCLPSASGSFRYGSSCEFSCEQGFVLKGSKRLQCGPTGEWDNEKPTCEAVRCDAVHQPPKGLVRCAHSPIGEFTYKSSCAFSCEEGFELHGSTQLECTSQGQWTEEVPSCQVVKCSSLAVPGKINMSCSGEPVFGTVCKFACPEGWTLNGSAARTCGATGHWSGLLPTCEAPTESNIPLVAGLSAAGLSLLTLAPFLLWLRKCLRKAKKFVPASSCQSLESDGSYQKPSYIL

## O=C(O)CCCc1ccc(N(CCCl)CCCl)cc1
[1]
  AC50: 20 µM (active) and 12.3 µM (active)
[2]
  AC50: 31.8 µM (active) and 28.7 µM (active)
[3]
  AC50: 32.8 µM (active)
  outcome: inactive
[4]
  AC50: 28.9 µM (active)
  outcome: inactive
[5]
  AC50: 20 µM (active)
  outcome: inactive
[6]
  AC50: 3.97 µM (active)
  outcome: inactive
[7]
  AC50: 8.11 µM (active)
  outcome: inactive
[8]
  AC50: 10.7 µM (active)
  outcome: inactive
[9]
  AC50: 20 µM (active)
  outcome: inactive
[10]
  AC50: 17 µM (active) and 20 µM (active)
[11]
  AC50: 20 µM (active)
  outcome: inactive
[12]
  AC50: 16.6 µM (active)
  outcome: inactive
[13]
  AC50: 12.3 µM (active)
  outcome: inactive
[14]
  AC50: 30.6 µM (active) and 32.6 µM (active)
[15]
  AC50: 20 µM (active)
  outcome: inactive
[16]
  AC50: 26.5 µM (active)
  outcome: inactive
[17]
  AC50: 26.6 µM (active) and 12.3 µM (active)
[18]
  AC50: 23.7 µM (active) and 20 µM (active)
[19]
  AC50: 31 µM (active) and 20 µM (active)
[20]
  AC50: 20 µM (active)
  outcome: inactive

## Cc1ccc(OP(=O)(Oc2ccc(C)cc2)Oc2ccc(C)cc2)cc1 (tested in a mixture with another compound)
[1]
  outcome: inactive
[2]
  outcome: inactive
[3]
  outcome: inactive
[4]
  outcome: inactive
[5]
  outcome: inactive
[6]
  outcome: inactive
[7]
  outcome: inactive
[8]
  outcome: inactive
[9]
  outcome: inactive
[10]
  outcome: inactive
[11]
  AC50: 12.9 µM (active)
[12]
  AC50: 20 µM (active)
[13]
  outcome: inactive
[14]
  AC50: 5.39 µM (active)
[15]
  AC50: 13.6 µM (active)
[16]
  outcome: inactive
[17]
  AC50: 20 µM (active)
[18]
  AC50: 9.8 µM (active)
[19]
  AC50: 20 µM (active)
[20]
  outcome: inactive

## O=[N+]([O-])C=Cc1ccccc1
[1]
  AC50: 4.68 µM (active)
[2]
  AC50: 6.25 µM (active)
[3]
  AC50: 11.4 µM (active)
[4]
  AC50: 3.89 µM (active)
[5]
  AC50: 5.17 µM (active)
[6]
  outcome: inactive
[7]
  AC50: 1.03 µM (active)
[8]
  outcome: inactive
[9]
  outcome: inactive
[10]
  AC50: 8.66 µM (active)
[11]
  AC50: 33.1 µM (active)
[12]
  AC50: 2.91 µM (active)
[13]
  AC50: 5.78 µM (active)
[14]
  AC50: 8.02 µM (active)
[15]
  AC50: 3.08 µM (active)
[16]
  AC50: 9.91 µM (active)
[17]
  AC50: 24.9 µM (active)
[18]
  AC50: 20 µM (active)
[19]
  AC50: 20 µM (active)
[20]
  AC50: 13 µM (active)
